Bioassay records: PubChem BioAssay, National Center for Advancing Translational Sciences (NCATS)
TDP1 cell noCPT = qHTS for Inhibitors of human tyrosyl-DNA phosphodiesterase 1 (TDP1): qHTS in cells in absence of CPT; DT40 Tdp1-/- hTDP1 cells, no CPT, ATP luminescence, 48 h; Potency, µM (top dose mostly 46.2 µM), for inactives: top-dose activity change, negative = growth inhibition, actives largely listed as inhibitors; 420,000 compounds, 15% hits; AID 686978, 2013; further: potency means the concentration at half of the fitted maximal effect; nearly all actives have a fitted effect of over 55% in size
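Stably hTDP1-transfected Tdp1-null chicken DT40 cells were treated with library compounds minus camptothecin and grown for at least 48 hr at 37 °C, after which cellular ATP was quantified by luminescence.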
IL1B secr inh = inflammasome signaling inhibition, IL-1 beta readout; AID 743279; 360,000 compounds, 4.7% hits; activity change, % at 57.5 µM; THP-1 LPS/ATP IL-1B secretion, AlphaLISA, 16 h; hits give low values; in the data active means activity change below about -50%; inconclusive means mostly about -30% to -49%
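THP-1 cells pretreated 1 hr with compounds (up to 57.5 uM final), then stimulated with LPS (250 ng/mL final) plus ATP (1.25 mM final); secreted IL-1B measured by AlphaLISA after 16 hr, decreased signal indicating inhibition.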
HT1080 IDH1KD tx = kills HT-1080 cells with IDH1 knockdown; HT-1080 IDH1 knockdown viability, ATP luminescence, 48 h; Potency, µM (top dose mostly 46.1 µM), without a hit: at the highest dose activity, negative = toxicity, hits mostly cytotoxic; 360,000 compounds, 2% hits;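 further: potency means the concentration at half of the fitted maximal effect; 0% = DMSO wells and -100% = cell-free medium wells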
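Assay cells: HT-1080 with IDH1 knockdown, 750 per well, RPMI/5% FBS. Exposure: 48 h at 37 °C following 2 h pre-incubation. Read: CellTiter-Glo luminescence; fitted concentration-response, curve class assigned.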
DT40 TDP1 CPT = DT40-hTDP1 cell growth loss with CPT; chicken DT40 Tdp1-/-;hTDP1 cells + 20 nM CPT, ATP luminescence, 48 h; Potency, µM (series often up to 46.2 µM), for inactives: top-dose activity change, negative = growth inhibition, usual class: inhibitors; AID 686979; 420,000 compounds, 12% hits; further: potency means the concentration at half of the fitted maximal effect; nearly all actives have a fitted effect of over 55% in size
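Chicken DT40 Tdp1-/- cells complemented with human TDP1, 400 cells/well, exposed to compounds plus 20 nM camptothecin for at least 48 h at 37 C; viability read as ATP content by CellTiter-Glo luminescence.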
HT1080NT lethal = kills 2HG-producing HT-1080-NT fibrosarcoma cells; HT-1080-NT fibrosarcoma viability, CellTiter-Glo ATP luminescence, 48 h; Potency, µM (titrated, usually from 46.1 µM), inactives show at the top dose activity, negative = less viability, most hits filed as cytotoxic; 360,000 compounds, 1.6% hits;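 further: NT is the 2HG producing partner of a matched IDH1 knockdown line; potency means the concentration at half of the fitted maximal effect; 0% = DMSO-treated cells and -100% = media-only wells without cells; nearly all actives have a fitted effect of over 55% in size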
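HT-1080-NT fibrosarcoma cells (2HG-overproducing), 750 cells/well in RPMI with 5% FBS, dosed after 2 h and incubated 48 h at 37C. CellTiter-Glo luminescence normalized to DMSO and no-cell wells; concentration-response curves fitted and classed.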
ELG1 DNA repair = inhibitors of ELG1-dependent DNA repair in HEK293T cells; HEK293T ELG1-luciferase reporter, luminescence, 16 h; DNA damage induced by 5-fluorouridine; AID 504467; 330,000 compounds, 2.3% hits; Potency, µM (titrated, usually from 46.1 µM), inactives show at the highest dose activity change, negative = inhibition, most hits filed as inhibitors; further: potency means the concentration at half of the fitted maximal effect; nearly all actives have a fitted effect of over 55% in size
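5-Fluorouridine DNA damage + compound/DMSO, 2,000 cells/well, 16 h, 37 °C/5% CO2. ONE-Glo, 30 min RT, luminescence. Readout = decrease in reporter signal.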
* hit, by the source's call; ? = inconclusive; / = not tested or not shown. Most compounds without a hit are left out; they make up all but 19% or so of the library. Unless noted, the call rests on the fitted dose curve; in most records, active means well fitted curve in the direction sought with a large enough effect; inconclusive means small, poorly fitted or top-dose-only effect, or another doubt; inactive means no such curve, though single readings can be large; an effect the other way counts as inactive or inconclusive. Unless noted, on the % scale 0 is the no-effect control and ±100 the full control effect.

SMILES	TDP1 cell noCPT	IL1B secr inh	HT1080 IDH1KD tx	DT40 TDP1 CPT	HT1080NT lethal	ELG1 DNA repair
CCN(CC)CCN(C(=O)c1ccc(C(=O)c2ccccc2)cc1)c1nc2cc3c(cc2s1)OCO3	?	-55*	-6%	?	-12%	-6%
O=C(Nc1ccccc1)N1CC2(CCN(S(=O)(=O)c3ccccc3)CC2)C1	-15%	/	/	-4%	/	/
CC(=O)c1c(C)oc2ccc(N(C(C)=O)S(=O)(=O)c3ccc(Br)cc3)cc12	?	-1	-18%	?	-19%	/
C[C@H](c1ccccc1)n1nnc(COCc2ccccc2)c1C#CCOCc1ccccc1	?	7	2%	?	1%	5%
Cc1cccc(C)c1NC(=O)C(c1ccccc1)n1c(=O)c(-c2cc3ccccc3[nH]2)nc2ccccc21 (stereo not given)	15µM*	6	?	16µM*	?	/
CCN(CC(=O)Nc1c(F)cccc1F)C(=O)Cc1ccc2c(c1)CCC2	-21%	-16	1%	-20%	-6%	0%
Cc1ccccc1C(=O)Nc1sc2c(c1C(=O)N1CCC(C)CC1)CCC(C)C2 (stereo not given)	21µM*	/	/	15µM*	/	/
COc1ccc(CNc2ncncc2-c2ccc(N(C)C)cc2)c(OC)c1	?	/	/	18µM*	/	/
CCCCCCCCCCCCCCCC(=O)OC[C@H](O)[C@H]1OC(=O)C(O)=C1O	-2%	/	/	10%	/	/
C[C@@H]1CN([C@H](C)CO)C(=O)CCCn2nncc2CO[C@H]1CN(C)Cc1ccc2c(c1)OCCO2	?	7	2%	6%	8%	/
COc1ccc(C(=O)c2[nH]c(N)c(C(=O)NCCc3c[nH]c4ccccc34)c2-c2ccccc2Br)cc1	?	0	?	13µM*	?	/
Cc1c(-c2ccc(OCCN3CCOCC3)cc2)c(=O)oc2ccc3ccccc3c12	-17%	15	6%	3%	18%	/
CCOc1ccc(NC(=O)Cn2c(=O)n(CCC(=O)NCCc3ccccc3)c(=O)c3ccccc32)cc1	5%	/	/	8%	/	/
CCOC(=O)c1c2c(n3ccccc13)C(=O)c1ccccc1C2=O	10µM*	/	/	10µM*	/	/
CC(C)C1CC(CCNCc2ccc3c(c2)OCO3)(c2ccccc2)CCO1 (stereo not given)	?	-69*	26µM*	?	18µM*	-24%
Cc1ccc(NC(=O)CSc2ccccc2NC(=O)c2ccccc2)cc1Cl	13µM*	?	?	15µM*	-24%	?
COc1ccccc1OCCCC(=O)NC(C)c1ccccc1 (stereo not given)	-21%	-8	-5%	-14%	-3%	4%
O=C(Nc1ccccc1)C1=C[C@H](c2ccc3c(c2)OCO3)C[C@H](OCCCCO)O1	?	-15	7%	26µM*	22%	11%
CCCN(C)C1CN(Cc2cn(Cc3ccc(OC)cc3)nn2)S(=O)(=O)C1 (stereo not given)	-13%	0	16%	-4%	1%	/
N=C(N)c1ccc(OCCCOc2ccc(C(=N)N)cc2Br)c(Br)c1	3.8µM*	/	/	4.7µM*	/	/
O=C(CSc1n[nH]c(-c2ccccc2Cl)n1)NCCc1ccccc1	21µM*	/	/	9.2µM*	/	/
COc1cccc(NC(=O)C2CCCN(S(=O)(=O)c3cn(C(C)C)cn3)C2)c1 (stereo not given)	-27%	/	/	-15%	/	/
COc1ccc(C(=O)N(CCc2ccccc2)Cc2ccccc2)c(OC)n1	?	-64*	-4%	?	-20%	?
CC(=O)Nc1sc(N/N=C\c2ccccc2F)nc1-c1cccs1	-26%	-14	2%	-24%	-6%	?
